Results on 10 compounds are retold here after PubChem BioAssay (Tox21).

“And” between values parts separate entries of the source, which are not always exact repeats. Equal entries are not always repeated. Inconclusive results are not listed. Some compounds were tested as several samples or in several runs, with calls that do not always agree. The source made the active and inactive calls. Unless noted, calls come from the whole dose curve; as a rule, active = well fitted curve in the direction sought with a large enough effect in the repeat runs; inconclusive = weak or mixed curves; inactive = no such curve, though single readings can be large; an effect the other way counts as inactive or inconclusive.

Assay [1] in a line: qHTS assay to identify small molecule agonists of the RXR signaling pathway - cell viability counter screen (AID 1159529). Note: % is set by controls: 0 for no effect and ±100 for the full control effect; nearly all actives have a fitted effect of over 50% in size. A digest of the protocol:
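CellTiter-Glo luminescence gave viability in the wells also read for beta-lactamase. Cells (RXR-alpha-UAS-bla HEK 293T, 2% charcoal-stripped FBS medium) had 5 hr plating, then 16 hr compound exposure at 37 C; tetraoctyl ammonium bromide served as positive control.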
A general note: Quantitative high-throughput screening tests each substance at several concentrations.

Assay [2] is described as follows: qHTS assay to identify small molecule antagonists of the retinoid acid receptor (RAR) signaling pathway - cell viability counter screen (AID 1159551). Note: % is set by controls: 0 for no effect and ±100 for the full control effect; nearly all actives have a fitted effect of over 35% in size. A digest of the protocol:
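C3RL4 RARE-luciferase cells, 1,000/well, incubated overnight, then dosed with compound plus 1 uM retinol (final). After 6 hr at 37 C, viability read by CellTiter-Glo ATP luminescence following 30 min at room temperature.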

Assay [3] in a line: qHTS assay to identify small molecule antagonists of the retinoic acid receptor (RAR) signaling pathway (AID 1159552; note: % is set by controls: 0 for no effect and ±100 for the full control effect; nearly all actives have a fitted effect of over 50% in size). A digest of the protocol:
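Luminescent RARE reporter read-out in C3RL4 cells: 6 hr co-treatment at 37 C of test compounds with retinol at 1 uM final. Cells plated overnight beforehand; luciferase reagent incubated 30 min at room temperature before reading.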

Assay [4] can be described thus: qHTS assay to identify small molecule agonists of the retinoic acid receptor (RAR) signaling pathway (AID 1159553). For activation: % is set by controls: 0 for no effect and ±100 for the full control effect. Note: potency is the fitted concentration of half-maximal effect. As to conditions: C3RL4 RARE luciferase reporter, agonist, 6 h; activation: at 73.3 µM (top of the series) unless noted. A digest of the protocol: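 C3RL4 RARE-luciferase cells were seeded at 1,000/well and grown overnight at 37 C, then exposed to compounds for 6 hr at 37 C, 5% CO2. Luciferase reagent was added and luminescence was read after 30 min at room temperature.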

The nature of assay [5]: qHTS assay to identify small molecule antagonists of the estrogen related receptor (ERR) signaling pathway from Tox21 library - cell viability counter screen (AID 1224834). Note: nearly all actives have a fitted effect of over 30% in size. Note: potency is the fitted concentration of half-maximal effect. A digest of the protocol:
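ERR reporter cells, 2,000 per well, rested 6 h, then exposed to compound in DMSO for 17.5 hours at 37 C. Viability read as fluorescence after 30 min with CellTiter-Fluor.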

Assay [6] concerns the target Luciferin 4-monooxygenase (Photinus pyralis) (UniProt P08659). Put plainly: qHTS assay to identify small molecule inhibitors of firefly luciferase (AID 1224835). For activity change, negative = inhibition: % is set by controls: 0 for no effect and ±100 for the full control effect. Note: nearly all actives have a fitted effect of over 25% in size. Note: potency is the fitted concentration of half-maximal effect. A digest of the protocol: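 Quantitative HTS format; KM concentrations of both substrates. Purified P. pyralis FLuc activity quantified from luminescence images.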
The nature of assay [7]: qHTS assay to identify small molecule agonists of the constitutive androstane receptor (CAR) signaling pathway - cell viability counter screen (AID 1224836). Note: % is set by controls: 0 for no effect and ±100 for the full control effect; nearly all actives have a fitted effect of over 45% in size. A digest of the protocol:
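Cell viability multiplexed with the CAR agonist screen: CellTiter-Fluor fluorescence after 23 hr at 37 C. HepG2-CYP2B6-hCAR cells got compounds at 15 concentrations with PK11195 at 0.75 uM final.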

Assay [8] is described as follows: qHTS assay to identify small molecule antagonists of the constitutive androstane receptor (CAR) signaling pathway - cell viability counter screen (AID 1224837). Note: nearly all actives have a fitted effect of over 45% in size. Note: potency is the fitted concentration of half-maximal effect. A digest of the protocol: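 HepG2 cells stably carrying hCAR and CYP2B6-2.2kb reporter, stimulated with 50 nM CITCO and compounds at 15 concentrations for 23 h at 37 C. Viability measured by CellTiter-Fluor fluorescence.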

A short description of assay [9]: qHTS assay to identify small molecule antagonists of the estrogen related receptor signaling pathway with the pleiotropic PPARgamma coactivator (PGC) from Tox21 10K library - cell viability counter screen (AID 1224840; active = well fitted cell-killing curve with a large enough effect in the repeat runs, not every such curve was filed as active; note: nearly all actives have a fitted effect of over 40% in size; note: potency is the fitted concentration of half-maximal effect). A digest of the protocol:
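PGC/ERR cells (2,000/well) plated 6 h, then compound-treated for 17.5 h at 37 C. Viability measured by CellTiter-Fluor fluorescence after 30 min at 37 C, multiplexed with the pathway assay.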

Assay [10] deals with Thyrotropin receptor (Homo sapiens) (UniProt P16473). Nature of the assay: qHTS assay to identify small molecule agonists of the thyroid stimulating hormone receptor (TSHR) signaling pathway (AID 1224843; calls by dose curve; note: % is set by controls: 0 for no effect and ±100 for the full control effect; nearly all actives have a fitted effect of over 45% in size). A digest of the protocol: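 Cell line HEK293 with TSHR; density 800/well. Exposure 30 min RT. Readout HTRF cAMP (cAMP-d2/anti-cAMP-cryptate), 1 h RT before reading.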
Thyrotropin receptor (Homo sapiens), sequence (P16473 whole entry, looked up): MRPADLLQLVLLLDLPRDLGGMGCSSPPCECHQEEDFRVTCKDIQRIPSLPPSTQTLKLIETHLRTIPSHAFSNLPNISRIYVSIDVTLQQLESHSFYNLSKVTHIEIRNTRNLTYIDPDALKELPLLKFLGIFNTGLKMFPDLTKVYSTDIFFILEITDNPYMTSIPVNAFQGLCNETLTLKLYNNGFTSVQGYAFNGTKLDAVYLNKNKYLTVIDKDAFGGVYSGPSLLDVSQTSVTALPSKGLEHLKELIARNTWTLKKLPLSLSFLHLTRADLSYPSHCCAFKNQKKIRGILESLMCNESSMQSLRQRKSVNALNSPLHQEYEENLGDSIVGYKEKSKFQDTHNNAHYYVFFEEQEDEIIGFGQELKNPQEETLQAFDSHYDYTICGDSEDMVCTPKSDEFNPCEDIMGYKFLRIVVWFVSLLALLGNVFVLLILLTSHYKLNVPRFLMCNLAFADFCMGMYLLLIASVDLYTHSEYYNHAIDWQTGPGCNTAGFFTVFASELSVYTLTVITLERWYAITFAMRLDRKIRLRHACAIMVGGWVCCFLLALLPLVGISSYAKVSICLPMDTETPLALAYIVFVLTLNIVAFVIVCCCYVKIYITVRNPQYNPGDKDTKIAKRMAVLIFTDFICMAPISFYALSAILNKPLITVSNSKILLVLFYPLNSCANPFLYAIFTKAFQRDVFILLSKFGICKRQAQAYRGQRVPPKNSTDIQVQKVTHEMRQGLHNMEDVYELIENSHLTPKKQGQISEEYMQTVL
In assay [11] the target is Nuclear receptor subfamily 1 group I member 3 (Homo sapiens) (UniProt Q14994). Nature of the assay: qHTS assay to identify small molecule antagonists of the constitutive androstane receptor (CAR) signaling pathway (AID 1224838). Note: nearly all actives have a fitted effect of over 40% in size. Note: potency is the fitted concentration of half-maximal effect. A digest of the protocol:
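HepG2 cells stably carrying hCAR and a CYP2B6-2.2kb luciferase reporter, seeded 4 hrs before compound (15 concentrations). Stimulated with 50 nM CITCO for 24 hr at 37 C. ONE-Glo luminescence read after 30 min at room temperature.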

Assay [12] shares this target. Put plainly: qHTS assay to identify small molecule agonists of the constitutive androstane receptor (CAR) signaling pathway (AID 1224839). Note: % is set by controls: 0 for no effect and ±100 for the full control effect; nearly all actives have a fitted effect of over 15% in size. A digest of the protocol: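 Luminescent ONE-Glo read-out after 24 hr, 37 C exposure of double-stable HepG2-CYP2B6-hCAR reporter cells to a 15-point compound series, in the presence of 0.75 uM PK11195 (final).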
Assay [13] can be described thus: qHTS assay to identify small molecule antagonists of the estrogen related receptor signaling pathway with the pleiotropic PPARgamma coactivator (PGC) from Tox21 10K library (AID 1224841; call rule not given here; note: actives are mostly falling curves and most rising ones were filed inactive; nearly all actives have a fitted effect of over 50% in size; note: potency is the fitted concentration of half-maximal effect). A digest of the protocol:
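PGC/ERR cell line, 2,000 cells/well, pre-incubated 6 hours at 37 C, then exposed to compounds for 18 hours at 37 C; luciferase read with One-Glo luminescence after 30 min at room temperature.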

The nature of assay [14]: qHTS assay to identify small molecule agonists of the estrogen related receptor signaling pathway with the pleiotropic PPARgamma coactivator (PGC) from Tox21 10K library (AID 1224842). Note: % is set by controls: 0 for no effect and ±100 for the full control effect; nearly all actives have a fitted effect of over 15% in size. A digest of the protocol:
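PGC/ERR reporter cells (NTP line) were seeded 2,000 per well, rested 6 h at 37 C/5% CO2, then pin-dosed with compounds in DMSO for 18 h at 37 C; luciferase read by One-Glo luminescence after 30 min at room temperature.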

The nature of assay [15]: qHTS assay to identify small molecule antagonists of the estrogen related receptor (ERR) signaling pathway (AID 1224819; note: potency is the fitted concentration of half-maximal effect; nearly all actives have a fitted effect of over 50% in size). A digest of the protocol: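 ERR reporter cell line (NTP) plated at 2,000 cells/well, settled 6 h at 37C/5% CO2, then exposed to LOPAC compounds for 18 h at 37C. One-Glo luciferase luminescence read after 30 min at room temperature.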
A short description of assay [16]: qHTS assay to identify small molecule agonists of the estrogen related receptor (ERR) signaling pathway (AID 1224820). Note: % is set by controls: 0 for no effect and ±100 for the full control effect. A digest of the protocol:
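Cells: ERR line from NTP, 2,000/well. Pre-incubation 6 h, 37 C/5% CO2. Compound (DMSO) pin transfer, 18 h 37 C. One-Glo, 30 min RT, luminescence.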

The test system of assay [17] is estrogen-related receptor alpha (ERRalpha) with PGC-1alpha coactivator, human. Put plainly: qHTS assay to identify small molecule antagonists of the estrogen related receptor signaling pathway with the pleiotropic PPARgamma coactivator (PGC) (AID 1224821; calls by dose curve). A digest of the protocol:
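Luminescent read-out (One-Glo, 30 min at room temperature) following 18 h treatment of PGC/ERR cells at 37 C with compounds delivered in DMSO. Cells had settled 6 h at 37 C/5% CO2 before dosing.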

Assay [18] is described as follows: qHTS assay to identify small molecule antagonists of the estrogen related receptor signaling pathway with the pleiotropic PPARgamma coactivator (PGC) cell viability counter screen (AID 1224822; note: potency is the fitted concentration of half-maximal effect). A digest of the protocol:
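PGC/ERR cells rested 6 h, then compound-treated 17.5 h at 37 C. CellTiter-Fluor added for 30 min at 37 C, viability measured by fluorescence intensity.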

A short description of assay [19]: qHTS assay to identify small molecule agonists of the estrogen related receptor signaling pathway with the pleiotropic PPARgamma coactivator (PGC) (AID 1224823). Note: % is set by controls: 0 for no effect and ±100 for the full control effect. A digest of the protocol:
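Steps: plate PGC/ERR cells at 2,000 cells/well; incubate 6 h, 37 C/5% CO2; pin-transfer compounds (DMSO); incubate 18 h, 37 C; add One-Glo; 30 min RT; read luminescence.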

Luciferin 4-monooxygenase (Photinus pyralis), sequence (P08659 whole entry, looked up): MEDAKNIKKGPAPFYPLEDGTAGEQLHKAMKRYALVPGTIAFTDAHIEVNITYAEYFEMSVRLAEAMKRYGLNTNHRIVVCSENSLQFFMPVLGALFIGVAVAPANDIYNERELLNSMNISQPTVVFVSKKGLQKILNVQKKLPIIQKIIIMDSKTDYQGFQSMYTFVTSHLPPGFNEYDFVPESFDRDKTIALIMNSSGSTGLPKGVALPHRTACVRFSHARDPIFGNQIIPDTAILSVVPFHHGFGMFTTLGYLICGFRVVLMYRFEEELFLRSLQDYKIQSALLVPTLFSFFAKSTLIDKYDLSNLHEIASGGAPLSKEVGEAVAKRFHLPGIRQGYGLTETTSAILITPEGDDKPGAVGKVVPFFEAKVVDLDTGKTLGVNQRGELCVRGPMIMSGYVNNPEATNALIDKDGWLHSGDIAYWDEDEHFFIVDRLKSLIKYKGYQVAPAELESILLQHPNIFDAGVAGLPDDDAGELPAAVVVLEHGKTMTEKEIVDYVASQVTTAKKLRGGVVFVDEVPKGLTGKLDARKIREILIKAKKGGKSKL
Nuclear receptor subfamily 1 group I member 3 (Homo sapiens), sequence (Q14994 whole entry, looked up): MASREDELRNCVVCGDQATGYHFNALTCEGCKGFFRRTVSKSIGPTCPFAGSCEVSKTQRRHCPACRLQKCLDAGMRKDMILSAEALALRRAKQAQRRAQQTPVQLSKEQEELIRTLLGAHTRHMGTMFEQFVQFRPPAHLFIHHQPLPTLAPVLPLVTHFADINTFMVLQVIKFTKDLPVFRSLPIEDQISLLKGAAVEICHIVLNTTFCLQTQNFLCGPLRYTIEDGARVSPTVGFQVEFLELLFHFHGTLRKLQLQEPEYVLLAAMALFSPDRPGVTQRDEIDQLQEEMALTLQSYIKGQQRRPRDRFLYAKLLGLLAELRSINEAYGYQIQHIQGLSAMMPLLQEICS

In the case of `COC(=O)CCCCC(=O)OC`, the Potency entry in assay [1], in assay [2], in assay [3], in assay [4], in assay [5] and in assay [6] was “inactive” each time. The Potency result in assay [7], in [8] and in [9] was “inactive” throughout.
For `CCCCCCCCCCCC(=O)N(C)CC(=O)O`, the activity change, negative = cytotoxicity in [1] is 3.37% [at 6.97 µM] (inactive). Further, the Potency result in [3], in [4], in [5], in [7], in assay [8] and in assay [9] was “inactive” each time. The Potency entry in assay [10] was “inactive”. Also, the Potency in assay [6] was 77.2 µM (active). Further, the activity change, negative = inhibition in assay [6] was 1.62% [at 10.5 µM] (inactive).
Turning to `O=C1O[C@H]([C@H](O)CO)C(O)=C1O`, the Potency result in assay [1], in assay [2], in [5], in [6], in assay [7] and in [8] was “inactive” in each case. Also, the Potency entry in [11], in [12], in assay [9] and in [10] was “inactive” in each case.
Regarding `Cc1nnc(NS(=O)(=O)c2ccc(N)cc2)s1`, the Potency result in assay [1], in [2], in assay [5], in assay [6], in [7] and in assay [8] was “inactive” throughout. The Potency entry in [9] and in [10] was “inactive” throughout.
For `CCc1cccc(O)c1`, the Potency entry in [1], in assay [2], in assay [5], in assay [6], in assay [7] and in assay [8] was “inactive” throughout. Besides, the Potency entry in [11], in [12], in assay [9] and in [10] was “inactive” each time.
For the compound `OC[C@H]1O[C@@H](Oc2ccc(O)cc2)[C@H](O)[C@@H](O)[C@@H]1O`, the Potency result in assay [1], in [2], in assay [3], in [4], in assay [5] and in assay [6] was “inactive” in each case. Also, the Potency result in assay [7], in [8], in assay [9], in assay [13], in [14] and in assay [10] was “inactive” each time.
In the case of `Cc1cccc(C)c1[N+](=O)[O-]`, the Potency entry in assay [1], in [2], in assay [3], in assay [4], in assay [5] and in assay [6] was “inactive” each time. In addition, the Potency entry in assay [7], in assay [8], in assay [9] and in assay [10] was “inactive” throughout.
In the case of `CCc1cccc(CC)c1N`, the Potency entry in assay [1], in assay [2], in [5], in assay [6], in assay [7] and in [8] was “inactive” each time. The Potency entry in assay [11], in assay [12], in assay [9] and in assay [10] was “inactive” throughout.
For the compound `c1cnc2c(c1)ccc1cccnc12`, the Potency result in assay [1], in [2], in assay [12], in assay [14] and in [10] was “inactive” each time. The Potency is 2.19 µM (active) and 9.69 µM (active) and 2.73 µM (active) in assay [4]; 2.98 µM (active) in assay [15]; 2.03 µM (active) in [17]; 6.68 µM (active) in assay [18]; 19.5 µM (active) and 2.17 µM (active) and 4.86 µM (active) in assay [5]; 71.7 µM (active) and inactive in assay [6]. Moreover, the Potency in [8] is 617 nM (active) and 1.93 µM (active); in assay [11], 219 nM (active) and inactive and 864 nM (active); in assay [9] it was 2.76 µM (active) and 2.73 µM (active); in assay [13] it was 777 nM (active) and 969 nM (active) and 1.72 µM (active). The call in assay [16] and in assay [19] was inactive.
For `Cc1ccccc1Cl`, the Potency result in assay [1], in [2], in [5], in [6], in assay [7] and in assay [8] was “inactive” in each case. The Potency entry in assay [11], in [12], in assay [9] and in [10] was “inactive” throughout.
